Results as given in PubChem BioAssay.
A number with no mark means an inactive call. Activity calls are given as the source filed them. Unless noted, no stated cut-off is given here; in the data, active means inhibition above about 33%; inactive means the rest.

Tests used:
[1] = StAR promoter reporter inhibitors, counter-screen for LRH-1 inverse agonist project, cell-based, luminescence, high throughput (AID 651611; in the data active means inhibition above about 28%); details: StAR promoter luciferase reporter counterscreen, at 3.6 µM, stronger effect = higher value
[2] = target: Nuclear receptor subfamily 5 group A member 2 (Homo sapiens) (UniProt O00482); assay: LRH-1 (NR5A2) inverse agonists, retest, confirmation, cell-based, luminescence (AID 651613; in the data active means inhibition above about 42%;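 further: HEK293T cells co-transfected with LRH-1 and StAR promoter luciferase reporter; 0% = vehicle wells and 100% = parental cells lacking receptor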); details: cell-based LRH-1 luciferase reporter, inverse agonism; at 3.6 µM; stronger effect = higher value
[3] = target: Steroidogenic factor 1 (Homo sapiens) (UniProt Q13285); assay: SF1 (NR5A1) inverse agonists, counter-screen for LRH-1 inverse agonist project, cell-based, luminescence, high throughput (AID 651614; in the data active means inhibition above about 44%;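 further: cells cotransfected with StAR promoter reporter and SF1 expression vector; 0% = vehicle on cells with receptor and 100% = vehicle on cells lacking receptor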); details: cell-based SF1 luciferase reporter, at 3.6 µM, stronger effect = higher value
[4] = VP16 transactivation reporter inhibitors, counter-screen for LRH-1 inverse agonist project, cell-based, luminescence, high throughput (AID 651615); details: Gal4-VP16 luciferase reporter cells, at 3.6 µM, stronger effect = higher value

Sequence of Nuclear receptor subfamily 5 group A member 2 (Homo sapiens) (O00482 whole entry, looked up): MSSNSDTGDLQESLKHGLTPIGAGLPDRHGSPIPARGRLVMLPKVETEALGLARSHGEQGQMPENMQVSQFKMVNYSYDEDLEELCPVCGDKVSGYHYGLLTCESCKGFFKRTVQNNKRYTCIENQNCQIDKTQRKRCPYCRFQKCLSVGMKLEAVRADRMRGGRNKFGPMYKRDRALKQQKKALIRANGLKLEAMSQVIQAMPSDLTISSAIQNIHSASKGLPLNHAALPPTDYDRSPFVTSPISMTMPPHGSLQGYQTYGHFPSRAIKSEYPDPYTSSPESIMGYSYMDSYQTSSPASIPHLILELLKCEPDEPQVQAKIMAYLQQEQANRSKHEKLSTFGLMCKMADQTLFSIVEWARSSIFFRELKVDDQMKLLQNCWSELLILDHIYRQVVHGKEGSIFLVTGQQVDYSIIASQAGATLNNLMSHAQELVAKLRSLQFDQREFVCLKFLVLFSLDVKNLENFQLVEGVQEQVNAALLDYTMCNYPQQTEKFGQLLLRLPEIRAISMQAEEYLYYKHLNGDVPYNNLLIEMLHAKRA
Sequence of Steroidogenic factor 1 (Homo sapiens) (Q13285 whole entry, looked up, the tested form may be a part): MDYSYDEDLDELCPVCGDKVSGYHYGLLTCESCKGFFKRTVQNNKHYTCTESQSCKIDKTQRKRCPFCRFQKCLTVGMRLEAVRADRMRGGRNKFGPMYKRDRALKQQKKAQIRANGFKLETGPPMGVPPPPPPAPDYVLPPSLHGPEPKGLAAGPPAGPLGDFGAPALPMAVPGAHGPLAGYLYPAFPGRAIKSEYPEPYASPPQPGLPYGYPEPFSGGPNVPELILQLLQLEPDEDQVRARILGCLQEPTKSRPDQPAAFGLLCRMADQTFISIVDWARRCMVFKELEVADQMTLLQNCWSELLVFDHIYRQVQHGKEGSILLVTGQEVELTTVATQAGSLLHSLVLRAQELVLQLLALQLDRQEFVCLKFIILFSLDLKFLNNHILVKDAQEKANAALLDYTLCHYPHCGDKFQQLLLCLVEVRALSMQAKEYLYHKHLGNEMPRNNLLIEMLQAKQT

| Structure (SMILES) | inhibition [1] | inhibition [2] | inhibition [3] | inhibition [4] |
| --- | --- | --- | --- | --- |
| O=C(Nc1ccc2oc(-c3cccnc3)nc2c1)c1ccc([N+](=O)[O-])o1 | 8.01% | 58.1% (active) | 62.5% (active) | -5.53% |
| CCCc1cc(=O)oc2c(C)c(OCC(=O)NCCN3CCOCC3)ccc12 | 6.59% | 43.8% (active) | 46.3% (active) | -19.2% |
| COc1cccc(C(NC(C)=O)c2ccc3cccnc3c2O)c1 (configuration not stated) | 74.9% (active) | 89.8% (active) | 76.5% (active) | 76.3% (active) |
| CCOc1ccc(NC(=O)CN2CCN(CC(=O)Nc3ccc(OC)cc3)CC2)cc1 | 9.49% | 58.5% (active) | 56.2% (active) | 8.13% |
| CC(C)NC(=O)N1Cc2cc(C(=O)NC3CCCC3)nc(-c3cccc(-c4cccnc4)c3)c2[C@@H]1CCO | 24.3% | 45.1% (active) | 42.1% | 5.54% |
| O=C(COc1ccc2ccc(=O)oc2c1)Nc1ccc(N2CCOCC2)cc1 | 13.3% | 57.3% (active) | 45.5% (active) | -5.4% |
| COc1ccc(C(=O)Nc2ccc(S(=O)(=O)N3CCc4ccccc43)cc2)cc1 | 29.2% (active) | 40.6% | 44.5% (active) | 44.7% (active) |
| CCCOc1ccc(N)cc1N | 11.1% | 21.4% | 27% | -3.38% |
| COCC1CCCN(C(=O)c2cc(COc3ccc4ncccc4c3)on2)C1 (configuration not stated) | 30.9% (active) | 58.5% (active) | 64.1% (active) | 47.7% (active) |
| CCCc1nnc2n1N=C(c1ccc(OC)c(OC)c1)CS2 | 4.71% | 38.7% | 26.3% | -24.8% |
| O=C(Cc1ccc(Cl)cc1Cl)Nc1ccncc1Cl | 16.4% | 65.9% (active) | 70% (active) | 47.1% (active) |
| CNC(=S)N/N=C/c1cn(Cc2ccc(C)cc2)c2ccccc12 | 2.35% | 46.9% (active) | 46.8% (active) | 1.56% |
| COc1ccc(NC(=O)/C(Cl)=C(/Cl)S(=O)Cc2ccc(Cl)cc2)cn1 (configuration not stated) | 58% (active) | 91.7% (active) | 84.6% (active) | 89.5% (active) |
| C=CC[n+]1c(/C=C2\C=Cc3cc(C)ccc3N2CC)ccc2ccccc21 | 80.6% (active) | 110% (active) | 95.5% (active) | 95.8% (active) |
| O=[N+]([O-])c1cnccc1Nc1ccccc1 | 7.45% | 62% (active) | 58.9% (active) | 1.98% |
| Cc1ccccc1C(=O)N1CCN(c2ccc(NC(=O)c3ccc([N+](=O)[O-])o3)cc2)CC1 | 25.2% | 64.4% (active) | 69.1% (active) | 2.37% |
| O=C(COC(=O)c1ccc(Br)o1)Nc1ccc2c(c1)OCCO2 | 22% | 59.4% (active) | 63.1% (active) | 1.94% |
| O=C(COc1cc2oc(=O)cc(-c3ccccc3)c2cc1Cl)NCCN1CCOCC1 | 10.4% | 40.5% | 35.4% | -2.31% |
| Cc1ccc(C)c(NC(=O)CSc2nc3c(oc4ccccc43)c(=O)n2-c2ccccc2)c1 | 10.6% | 50.3% (active) | 46.7% (active) | -9.48% |
| O=C(Cn1cnc2c(nnn2-c2ccccc2)c1=O)NCC1CCCO1 (configuration not stated) | -2.93% | 16.6% | -2.18% | 7.48% |
| COc1cccc(/C=N/Nc2nc(Nc3ccccc3)nc(-n3nc(C)cc3C)n2)c1O | 40.7% (active) | -7.01% | 0.2% | -6.05% |
| COc1ccc(CCn2c(C)cc(C(=O)COC(=O)c3ccc(O)cc3O)c2C)cc1 | 5.91% | 41.5% (active) | 28.4% | -15% |
| COc1ccc(CCC(=O)Nc2c(-c3ccc(N(C)C)cc3)[nH][nH]c2=O)cc1 | 4.07% | 27.3% | 37.5% | -2.18% |
| COc1cc(OC)cc(-c2oc3cccnc3c2C#CCCO)c1 | 2.16% | 60.8% (active) | 54.2% (active) | -0.7% |
| Cc1ccccc1C(=O)O/N=C/c1c(N2CCOCC2)n(C)c2ccccc12 | 76.4% (active) | 84.3% (active) | 91.4% (active) | 58.8% (active) |
| CC(O)(c1cccnc1)c1nc(-c2cccc(C#N)c2)cs1 (configuration not stated) | 5.87% | 53.4% (active) | 54% (active) | 7.33% |
| COCC(=O)NC1CCN(CC(=O)Nc2ccc(OC)cc2[N+](=O)[O-])CC1 | 14.2% | 60.2% (active) | 60.8% (active) | -2.25% |

| Structure (SMILES) | inhibition [1] | inhibition [2] | inhibition [3] | inhibition [4] |
| --- | --- | --- | --- | --- |
| Nc1nc2ccccc2cc1C(=O)NCc1ccc(-c2ccccc2)cc1 | 24.6% | 59.4% (active) | 58.6% (active) | 55.9% (active) |
| C#CCSc1nsc(SCC#C)c1C#N | 3.79% | 53.4% (active) | 50.9% (active) | -20% |
| C/C(=N\Nc1cc(C(F)(F)F)ccc1Cl)c1ccncc1 | 2.53% | 40% | 47.6% (active) | 3.73% |
| COc1ccc(-c2sc(C(=O)c3ccc(Cl)cc3Cl)cc2CC(=O)O)cc1 | 17.8% | 42.2% (active) | 38% | -5.16% |
| O=[N+]([O-])c1ccc(/C=N/Nc2ccnc3cc(Cl)ccc23)o1 | -10.6% | 44% (active) | 40% | -10.5% |
| O=[N+]([O-])c1cnccc1Nc1cccc(F)c1 | 11.5% | 62.3% (active) | 55.1% (active) | 10% |
| Cc1ccc(N2C(=O)C(Cl)=C(N3CCN(C)CC3)C2=O)c(C)c1 | 13.1% | 50.3% (active) | 39% | -9.83% |
| CCOc1ccc(NC(=O)CN2C(=O)NC(C)(c3ccc(OC(F)F)cc3)C2=O)cc1 (configuration not stated) | 18.8% | 62.6% (active) | 59.2% (active) | -30.5% |
| O=C1C(Cl)=C(N2CCOCC2)C(=O)N1c1ccc(Br)cc1 | 12.1% | 53.2% (active) | 50.8% (active) | 4.3% |
| Cc1ccc(C2CC(C(F)(F)F)n3nc(C(=O)NCc4ccco4)cc3N2)cc1 (configuration not stated) | 0.64% | 44.1% (active) | 44.8% (active) | -8.91% |
| CC(=O)N1CCc2c(sc(NC(=O)c3ccc([N+](=O)[O-])o3)c2C(N)=O)C1 | 19.9% | 65.2% (active) | 65.3% (active) | -14.1% |
| CCOc1ccc(CCNC(=O)COC(=O)c2ccc(OC)c(OC)c2OC)cc1OCC | 11.7% | 53.8% (active) | 55.5% (active) | -6.44% |
| CCCc1cc(=O)oc2c(C)c(OCC(=O)NC3CC(C)(C)NC(C)(C)C3)ccc12 | 6.86% | 53% (active) | 59% (active) | 9.82% |
| Cn1c(SCC(=O)Nc2ccc(N3CCOCC3)cc2)nnc1-c1ccccc1 | 0.41% | 46.2% (active) | 47.5% (active) | -12.2% |
| CC1CCCN(c2cc(N(C)CCO)c([N+](=O)[O-])c3nonc23)C1 (configuration not stated) | 14.3% | 56.2% (active) | 43.2% (active) | 14.8% |
| CC(=O)Nc1ccc(-c2ccnc3c2CC(C(=O)NCc2ccco2)O3)cc1 (configuration not stated) | 48.1% (active) | 42.6% (active) | 44.6% (active) | 24.2% |
| COC(=O)CNC(=O)c1nn(-c2cccc(OC)c2)c(=O)c2ccccc12 | 25% | 35.9% | 37.3% | -0.96% |
| CCOc1ccc(S(=O)(=O)Nc2nc3ccccc3nc2N2CCN(C)CC2)cc1 | -10.8% | 27.2% | 24.1% | -4.2% |
| CCC(=O)Nc1nnc(SCC(=O)NCCc2ccc(OC)c(OC)c2)s1 | 12.9% | 55.6% (active) | 57.3% (active) | -15.4% |
| CCn1c(=S)sc2c(=O)n(CC(=O)Nc3ccc(Cl)cc3)c(C)nc21 | 6.76% | 55.2% (active) | 46.7% (active) | 19.1% |
| O=C(NCc1cccnc1)c1ccc(NC(=O)c2ccc(Br)cc2)cc1 | 70.9% (active) | 75.9% (active) | 91.9% (active) | 18.5% |
| O=[N+]([O-])c1ccc(-n2cnc3ccccc32)c([N+](=O)[O-])c1 | 17.6% | 54.7% (active) | 62.1% (active) | 9.79% |
| CS(=O)(=O)N(CC(=O)N1CCN(Cc2ccc3c(c2)OCO3)CC1)Cc1ccc(Cl)cc1 | 12.5% | 63% (active) | 44.9% (active) | 36.9% (active) |
| COc1ccc(OC)c(C2C3=C(COC3=O)Nc3cc4c(cc32)OCO4)c1 (configuration not stated) | 57.4% (active) | 27.6% | 41.7% | 27.9% |
| c1ccc(-c2nc(N3CCCCCC3)c3ccccc3n2)nc1 | 24.7% | 63.5% (active) | 74.8% (active) | 39.3% (active) |
| CCc1ccccc1NC(=O)CSc1nc2n[nH]c(C)c2c(=N)n1-c1cccc(OC)c1 | 16.7% | 38.2% | 19.4% | -17.4% |
